Inconclusive results are not listed. A call without a number means that no potency is given here. More than one record can exist for a structure, and the calls need not agree. Activity calls are given as the source filed them. Calls follow the shape of the dose curve; as a rule, active = well fitted inhibition curve with a large enough effect in the repeat runs; inconclusive = weak or mixed curves; inactive = flat fitted curve, though single readings scatter.
Potency is read from the fitted curve at half-maximal effect.

Chain of Luciferin 4-monooxygenase (Photinus pyralis) (P08659 whole entry, looked up): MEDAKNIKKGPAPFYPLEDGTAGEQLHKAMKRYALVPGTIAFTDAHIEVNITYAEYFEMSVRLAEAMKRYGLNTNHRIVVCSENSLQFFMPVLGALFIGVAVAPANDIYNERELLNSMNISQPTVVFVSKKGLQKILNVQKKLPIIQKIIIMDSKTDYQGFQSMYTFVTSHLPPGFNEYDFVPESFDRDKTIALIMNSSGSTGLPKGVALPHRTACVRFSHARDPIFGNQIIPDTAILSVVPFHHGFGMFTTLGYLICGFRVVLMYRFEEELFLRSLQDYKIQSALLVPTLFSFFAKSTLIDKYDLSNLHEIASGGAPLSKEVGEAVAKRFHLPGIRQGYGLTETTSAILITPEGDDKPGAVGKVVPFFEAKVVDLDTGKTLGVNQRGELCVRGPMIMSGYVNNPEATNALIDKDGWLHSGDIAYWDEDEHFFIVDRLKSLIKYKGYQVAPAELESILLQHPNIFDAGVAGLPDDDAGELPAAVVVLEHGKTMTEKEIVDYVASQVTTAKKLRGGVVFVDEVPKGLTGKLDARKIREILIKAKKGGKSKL

The experiment concerns the target Luciferin 4-monooxygenase (Photinus pyralis) (UniProt P08659). Kind of experiment: qHTS assay to identify small molecule inhibitors of firefly luciferase (AID 1224835). Also: nearly all actives have a fitted effect of over 25% in size. To be noted: purified P. pyralis luciferase, luminescence inhibition; series mostly up to 115 µM. An excerpt: U.S. Tox21 Program National Center for Advancing Translational Sciences [NCATS] NIH Chemical Genomics Center [NCGC] U.S. Environmental Protection Agency [EPA] National Institutes of Environmental Health Sciences [NIEHS] National Toxicology Program [NTP] U.S. Food and Drug Administration [FDA] Tox21 Assay Overview: Firefly (Photinus pyralis) luciferase is one of the most commonly used transcriptional reporters. Firefly luciferase reporter-gene assays are generally considered one of the most sensitive assay types (Wood, 1995; Wood, 1998). However, it was initially observed, in 1991, by Thompson et al., that compounds that resemble the substrates of firefly luciferase (FLuc) can act as competitive inhibitors of the enzyme, and that these compounds, upon interaction with luciferase in the cell, can actually stabilize the protein and increase its half-life. Previous profiling work by other groups to determine the prevalence of compounds that affect FLuc enzymatic activity (PubChem AID 411) identified that ~3% of the MLSMR library (then at ~72K) inhibited FLuc. […] Thus the Tox21 10K library is profiled for activity against FLuc using a biochemical assay of purified FLuc and KM concentrations of FLuc substrates (D-luciferin and ATP).
These assay plates were then treated with 23nL of compound or DMSO using a Kalypsys pin tool, which allows for delivery of a 6-point interplate titration of each compound to the assay plate (quantitative HTS.) 1 uL of firefly luciferase mix (containing 50 mM Tris acetate, pH 7.6, 0.04 uM P. pyralis luciferase, 0.01% Tween, 0.05% BSA and dH2O) was then delivered by FRD to each well. Luciferase activity was then measured using a ViewLux CCD imager.
`O=CC(=O)c1ccccc1`: the Potency result was “inactive”. Under `CCc1nc(N)nc(N)c1-c1ccc(Cl)cc1` stands “inactive”; under `CN(C)C(=O)Nc1ccc(Cl)c(Cl)c1`, “inactive”; under `CCN(CC)C(=O)c1cccc(C)c1`, “inactive”. On to `O=C(O)c1ccccc1`, for which the Potency result is “inactive”.

Consider `CC(=O)CCC(=O)O`, for which the Potency entry is “inactive”. As to `Cc1cn([C@H]2C=C[C@@H](CO)O2)c(=O)[nH]c1=O`, the Potency result was “inactive”. In the case of `C1CCC(C(CC2CCCCN2)C2CCCCC2)CC1` (stereo not given), the Potency result was “inactive”. On to `Cc1ncc([N+](=O)[O-])n1C`, for which the Potency entry was “inactive”. As for `NS(=O)(=O)O`, the entry is “inactive”.

Regarding `CCCCCCCC(=O)OCC(COC(=O)CCCCCCC)OC(=O)CCCCCCC`, the Potency result was “inactive”. Take `O=c1[nH]cc(F)c(=O)[nH]1`: the Potency is 41.5 µM (active) and inactive. Under `Nc1c2c(nc3ccccc13)CCCC2` stands “inactive”; under `F[B-](F)(F)F`, “inactive”; under `CCN(Cc1c(F)cccc1Cl)c1c([N+](=O)[O-])cc(C(F)(F)F)cc1[N+](=O)[O-]`, “inactive”. `COc1ccc(OC(F)(F)F)cc1CN[C@H]1CCCN[C@H]1c1ccccc1`: the Potency result is “inactive”. In the case of `NC1CCCCC1`, the Potency entry was “inactive”. As for `O=C1O[C@H]([C@@H](O)CO)C(O)=C1O`, the entry is “inactive”; as for `NC(=O)c1cccnc1`, “inactive”; as for `CC(=O)C(=O)O`, “inactive”. Under `O=C1c2c(O)cccc2Cc2cccc(O)c21` stands “inactive”; under `COc1ccc(C(Cl)=C(c2ccc(OC)cc2)c2ccc(OC)cc2)cc1`, “inactive”; under `Cc1cccc(C)c1`, “inactive”. For the molecule `CC(O)(P(=O)(O)O)P(=O)(O)O`, the Potency entry was “inactive”. Consider `C=CCc1ccc(O)c(OC)c1`, for which the Potency result is “inactive”. On to `CS(=O)(=O)OCCCCOS(C)(=O)=O`, for which the Potency result was “inactive”. As for `CCCCNC(=O)NS(=O)(=O)c1ccc(C)cc1`, the entry is “inactive”; as for `O=C(O)CC(O)C(=O)O` (stereo not given), “inactive”; as for `CC(C)C(=O)Nc1ccc([N+](=O)[O-])c(C(F)(F)F)c1`, “inactive”. As for `CC1(C)O[C@@H]2C[C@H]3[C@@H]4CCC5=CC(=O)C=C[C@]5(C)[C@@]4(F)[C@@H](O)C[C@]3(C)[C@]2(C(=O)CO)O1`, the entry is “inactive”. Under `CN(C)CCOC(C)(c1ccccc1)c1ccccn1` (stereo not given) stands “inactive”; under `CCCCC1(COC(=O)CCC(=O)O)C(=O)N(c2ccccc2)N(c2ccccc2)C1=O`, “inactive”. As to `COc1ccc(CN(CCN(C)C)c2ccccn2)cc1`, the Potency result is “inactive”. Consider `NS(=O)(=O)c1cc2c(cc1Cl)NCNS2(=O)=O`, for which the Potency result is “inactive”. Under `CCCCCCCCCCCCCCCC[N+](C)(C)Cc1ccccc1` stands “inactive”.

As to `CN1CCc2cccc3c2[C@H]1Cc1ccc(O)c(O)c1-3`, the Potency result is “inactive”.

Turning to `COc1ccc2c(c1)c(CC(=O)O)c(C)n2C(=O)c1ccc(Cl)cc1`, the Potency entry was “inactive”. Under `C1=CC2C3C=CC(C3)C2C1` (stereo not given) stands “inactive”. Under `CN1[C@@H]2CC(OC(=O)[C@H](CO)c3ccccc3)C[C@H]1[C@@H]1O[C@@H]12` (stereo not given in full) stands “inactive”; under `CCOc1ccc(NC(C)=O)cc1`, “inactive”.

The record behind these values is PubChem BioAssay (Tox21).
